Laboratory results from publication PMC7862700, “An all-to-all approach to the identification of sequence-specific readers for epigenetic DNA modifications on cytosine”.

Tests used:
Assay in all cases: DAPPL (digital affinity profiling via proximity ligation, sequencing); 10 mM Tris-HCl pH 7.5, 50 mM NaCl, 1 mM DTT, 4% glycerol, room temperature, 30 min; GST-TFs on glutathione beads, 16-mer random dsDNA library, 0.1% formaldehyde crosslink after washing; high values mean tight binding
[1] = target: T1, FLI1 (Homo sapiens, UniProt Q01543 1-452); details: protein: recombinant; tags: N-terminal GST; dsDNA, one strand shown
T1 sequence: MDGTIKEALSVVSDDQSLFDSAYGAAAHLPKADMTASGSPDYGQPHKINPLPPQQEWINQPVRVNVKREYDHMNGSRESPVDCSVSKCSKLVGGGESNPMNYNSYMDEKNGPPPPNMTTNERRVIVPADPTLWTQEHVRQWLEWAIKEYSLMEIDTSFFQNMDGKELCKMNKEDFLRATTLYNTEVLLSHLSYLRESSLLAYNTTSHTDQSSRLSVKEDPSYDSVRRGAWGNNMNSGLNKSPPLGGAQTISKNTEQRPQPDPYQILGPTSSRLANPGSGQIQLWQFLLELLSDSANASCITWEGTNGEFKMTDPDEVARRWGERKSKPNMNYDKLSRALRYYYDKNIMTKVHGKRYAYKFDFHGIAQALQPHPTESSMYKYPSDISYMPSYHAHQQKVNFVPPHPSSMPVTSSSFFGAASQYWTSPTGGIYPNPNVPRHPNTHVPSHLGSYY
Method in brief: (§1)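 The binding signal reported is, for every hexamer, its read frequency for a factor over its read frequency for the tag-only sample. Reads came from pools of yeast-expressed, GST-fused human transcription factors on glutathione beads, barcoded with DNA and mixed with that sample, which were incubated with 200 nmole of a random double-stranded 16-mer DNA library in Tris/NaCl/DTT/glycerol buffer at room temperature for 30 min. After washing, the pools were crosslinked with 0.1% formaldehyde, proximity-ligated with BsaI/T4 ligase for 1 h at 37 °C, PCR-amplified and sequenced on an Illumina NextSeq500.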

[2] = target: T2, ELK1 (Homo sapiens, UniProt P19419 1-428); details: protein: recombinant; tags: N-terminal GST; dsDNA, one strand shown
T2 sequence: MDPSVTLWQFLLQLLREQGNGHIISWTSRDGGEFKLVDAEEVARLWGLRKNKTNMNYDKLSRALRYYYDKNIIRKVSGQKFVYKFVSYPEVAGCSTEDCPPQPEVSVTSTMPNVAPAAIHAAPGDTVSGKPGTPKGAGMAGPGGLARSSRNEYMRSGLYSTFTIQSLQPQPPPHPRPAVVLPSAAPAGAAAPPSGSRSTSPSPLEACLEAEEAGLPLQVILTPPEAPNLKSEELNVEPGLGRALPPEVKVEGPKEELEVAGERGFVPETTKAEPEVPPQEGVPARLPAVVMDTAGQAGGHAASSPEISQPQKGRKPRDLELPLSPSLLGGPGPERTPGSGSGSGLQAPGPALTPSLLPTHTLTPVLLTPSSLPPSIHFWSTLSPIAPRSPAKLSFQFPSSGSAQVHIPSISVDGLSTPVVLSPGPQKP
Method in brief: as §1

[3] = target: T3, GABPA (Homo sapiens, UniProt Q06546 1-454); details: protein: recombinant; tags: N-terminal GST; dsDNA, one strand shown
T3 sequence: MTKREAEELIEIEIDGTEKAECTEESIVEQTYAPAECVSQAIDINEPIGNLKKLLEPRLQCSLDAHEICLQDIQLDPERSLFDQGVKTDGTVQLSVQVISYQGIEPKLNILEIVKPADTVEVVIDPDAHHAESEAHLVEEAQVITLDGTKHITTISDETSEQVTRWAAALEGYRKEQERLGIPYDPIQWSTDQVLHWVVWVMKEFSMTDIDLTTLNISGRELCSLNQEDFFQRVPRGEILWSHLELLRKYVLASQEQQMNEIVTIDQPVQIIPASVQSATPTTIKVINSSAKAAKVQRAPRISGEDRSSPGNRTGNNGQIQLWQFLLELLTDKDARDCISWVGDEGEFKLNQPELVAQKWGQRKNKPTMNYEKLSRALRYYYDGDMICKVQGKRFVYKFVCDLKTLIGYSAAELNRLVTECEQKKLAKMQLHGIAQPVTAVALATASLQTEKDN
Method in brief: as §1

[4] = target: T4, ERG (Homo sapiens, UniProt P11308 1-479); details: protein: recombinant; tags: N-terminal GST; dsDNA, one strand shown
T4 sequence: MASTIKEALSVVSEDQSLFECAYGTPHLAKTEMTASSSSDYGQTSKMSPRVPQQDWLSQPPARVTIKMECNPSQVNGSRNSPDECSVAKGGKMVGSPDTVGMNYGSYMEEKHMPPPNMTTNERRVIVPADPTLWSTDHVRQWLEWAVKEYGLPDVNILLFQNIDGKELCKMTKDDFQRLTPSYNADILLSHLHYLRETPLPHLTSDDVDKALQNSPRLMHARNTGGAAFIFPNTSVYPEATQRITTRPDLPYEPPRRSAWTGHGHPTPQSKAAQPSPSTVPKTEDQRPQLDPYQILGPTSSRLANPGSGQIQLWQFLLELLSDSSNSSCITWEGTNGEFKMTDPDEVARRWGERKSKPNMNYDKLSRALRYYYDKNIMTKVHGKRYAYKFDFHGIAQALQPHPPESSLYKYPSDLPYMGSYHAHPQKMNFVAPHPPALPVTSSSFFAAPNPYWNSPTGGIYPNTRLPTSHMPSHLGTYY
Method in brief: as §1

[5] = target: ELF1 (Homo sapiens, UniProt P32519 1-619); details: protein: recombinant; tags: N-terminal GST; dsDNA, one strand shown
ELF1, sequence (P32519 whole entry): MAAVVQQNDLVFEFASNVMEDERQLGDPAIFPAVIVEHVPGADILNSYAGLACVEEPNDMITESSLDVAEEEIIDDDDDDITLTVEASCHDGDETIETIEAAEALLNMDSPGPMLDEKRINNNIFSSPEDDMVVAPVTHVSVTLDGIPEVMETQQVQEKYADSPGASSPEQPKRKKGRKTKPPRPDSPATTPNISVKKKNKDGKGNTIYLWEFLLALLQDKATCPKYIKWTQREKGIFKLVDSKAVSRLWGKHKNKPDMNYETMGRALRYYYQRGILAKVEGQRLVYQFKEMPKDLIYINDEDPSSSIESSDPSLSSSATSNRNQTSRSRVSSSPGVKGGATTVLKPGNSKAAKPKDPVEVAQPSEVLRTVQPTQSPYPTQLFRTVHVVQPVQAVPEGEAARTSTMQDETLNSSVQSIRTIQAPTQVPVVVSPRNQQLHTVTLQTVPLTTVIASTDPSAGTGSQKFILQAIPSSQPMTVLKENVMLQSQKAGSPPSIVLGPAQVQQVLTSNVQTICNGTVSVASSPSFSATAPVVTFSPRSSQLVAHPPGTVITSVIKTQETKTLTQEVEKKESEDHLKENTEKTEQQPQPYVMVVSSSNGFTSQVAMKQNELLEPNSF
Method in brief: as §1

[6] = target: T5, EHF (Homo sapiens, UniProt Q9NZC4 1-300); details: protein: recombinant; tags: N-terminal GST; dsDNA, one strand shown
T5 sequence: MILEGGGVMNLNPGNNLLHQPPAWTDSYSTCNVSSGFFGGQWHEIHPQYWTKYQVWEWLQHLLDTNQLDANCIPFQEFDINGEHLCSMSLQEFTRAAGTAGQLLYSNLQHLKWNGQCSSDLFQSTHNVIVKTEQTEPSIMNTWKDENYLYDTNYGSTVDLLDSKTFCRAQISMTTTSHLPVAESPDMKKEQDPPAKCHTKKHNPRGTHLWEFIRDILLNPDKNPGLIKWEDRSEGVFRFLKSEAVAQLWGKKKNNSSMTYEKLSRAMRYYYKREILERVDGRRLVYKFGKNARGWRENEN
Method in brief: as §1

[7] = target: SPI1 (Homo sapiens, UniProt P17947 1-270); details: protein: recombinant; tags: N-terminal GST; dsDNA, one strand shown
Method in brief: as §1

[8] = target: SPIB (Homo sapiens, UniProt Q01892 1-262); details: protein: recombinant; tags: N-terminal GST; dsDNA, one strand shown
SPIB, sequence (Q01892 whole entry): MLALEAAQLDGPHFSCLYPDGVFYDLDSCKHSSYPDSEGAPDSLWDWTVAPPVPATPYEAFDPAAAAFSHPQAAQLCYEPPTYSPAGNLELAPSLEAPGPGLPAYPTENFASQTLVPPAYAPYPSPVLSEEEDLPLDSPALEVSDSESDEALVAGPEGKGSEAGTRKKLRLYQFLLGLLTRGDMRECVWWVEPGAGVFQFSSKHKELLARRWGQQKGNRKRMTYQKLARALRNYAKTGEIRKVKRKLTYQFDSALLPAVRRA
Method in brief: as §1

[9] = target: T6, ELK3 (Homo sapiens, UniProt P41970 1-407); details: protein: recombinant; tags: N-terminal GST; dsDNA, one strand shown
T6 sequence: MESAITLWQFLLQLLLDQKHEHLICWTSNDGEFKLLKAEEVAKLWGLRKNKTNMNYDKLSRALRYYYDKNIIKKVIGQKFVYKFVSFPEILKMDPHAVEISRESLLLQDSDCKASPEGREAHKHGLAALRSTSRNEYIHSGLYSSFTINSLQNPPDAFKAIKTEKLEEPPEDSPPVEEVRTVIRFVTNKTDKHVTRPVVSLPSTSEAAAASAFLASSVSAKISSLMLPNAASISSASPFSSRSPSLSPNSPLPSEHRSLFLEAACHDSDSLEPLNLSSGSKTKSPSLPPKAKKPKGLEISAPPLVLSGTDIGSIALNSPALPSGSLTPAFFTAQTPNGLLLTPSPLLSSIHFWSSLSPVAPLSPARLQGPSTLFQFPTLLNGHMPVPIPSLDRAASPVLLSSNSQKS
Method in brief: as §1

[10] = target: T7, FEV (Homo sapiens, UniProt Q99581 1-238); details: protein: recombinant; tags: N-terminal GST; dsDNA, one strand shown
T7 sequence: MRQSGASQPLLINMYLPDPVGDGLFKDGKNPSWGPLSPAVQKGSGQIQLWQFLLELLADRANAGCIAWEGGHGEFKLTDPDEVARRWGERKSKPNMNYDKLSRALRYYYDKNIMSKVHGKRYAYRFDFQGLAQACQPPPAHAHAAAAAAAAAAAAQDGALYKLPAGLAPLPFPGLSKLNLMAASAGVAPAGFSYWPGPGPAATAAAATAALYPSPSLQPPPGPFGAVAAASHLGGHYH
Method in brief: as §1

[11] = target: ETV5 (Homo sapiens, UniProt P41161 1-510); details: protein: recombinant; tags: N-terminal GST; dsDNA, one strand shown
ETV5, sequence (P41161 whole entry): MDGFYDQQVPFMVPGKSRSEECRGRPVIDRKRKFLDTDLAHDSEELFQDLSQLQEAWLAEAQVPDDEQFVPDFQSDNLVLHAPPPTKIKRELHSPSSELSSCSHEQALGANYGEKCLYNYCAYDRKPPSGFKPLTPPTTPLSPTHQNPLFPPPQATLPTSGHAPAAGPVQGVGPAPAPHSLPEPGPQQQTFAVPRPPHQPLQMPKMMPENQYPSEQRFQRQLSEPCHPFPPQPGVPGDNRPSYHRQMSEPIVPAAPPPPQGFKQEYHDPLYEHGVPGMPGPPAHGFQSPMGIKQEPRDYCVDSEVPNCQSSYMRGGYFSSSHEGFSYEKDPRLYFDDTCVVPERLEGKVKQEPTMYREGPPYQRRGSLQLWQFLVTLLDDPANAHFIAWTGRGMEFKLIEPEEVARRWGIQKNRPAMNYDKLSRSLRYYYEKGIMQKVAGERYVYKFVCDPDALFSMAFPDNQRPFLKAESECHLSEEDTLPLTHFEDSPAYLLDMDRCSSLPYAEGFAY
Method in brief: as §1

[12] = target: HSF1 (Homo sapiens, UniProt Q00613 1-529); details: protein: recombinant; tags: N-terminal GST; chain copies: 3; dsDNA, one strand shown
HSF1, sequence (Q00613 whole entry): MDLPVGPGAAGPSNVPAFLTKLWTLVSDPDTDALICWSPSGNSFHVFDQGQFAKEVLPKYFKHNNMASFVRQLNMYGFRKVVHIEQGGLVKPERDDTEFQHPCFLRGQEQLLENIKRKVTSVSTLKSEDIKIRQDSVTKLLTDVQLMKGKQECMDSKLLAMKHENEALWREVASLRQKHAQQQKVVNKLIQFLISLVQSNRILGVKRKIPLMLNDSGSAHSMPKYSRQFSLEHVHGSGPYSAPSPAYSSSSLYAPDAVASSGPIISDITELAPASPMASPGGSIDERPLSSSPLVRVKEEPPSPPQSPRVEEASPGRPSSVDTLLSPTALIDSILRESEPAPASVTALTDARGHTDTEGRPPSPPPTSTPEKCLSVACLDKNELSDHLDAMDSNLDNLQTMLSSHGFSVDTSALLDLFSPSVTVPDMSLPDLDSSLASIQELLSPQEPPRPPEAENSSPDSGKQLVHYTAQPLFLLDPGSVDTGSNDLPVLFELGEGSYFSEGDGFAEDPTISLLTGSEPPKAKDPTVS
Method in brief: as §1

[13] = target: T8, SPIC (Homo sapiens, UniProt Q8N5J4 1-248); details: protein: recombinant; tags: N-terminal GST; dsDNA, one strand shown
T8 sequence: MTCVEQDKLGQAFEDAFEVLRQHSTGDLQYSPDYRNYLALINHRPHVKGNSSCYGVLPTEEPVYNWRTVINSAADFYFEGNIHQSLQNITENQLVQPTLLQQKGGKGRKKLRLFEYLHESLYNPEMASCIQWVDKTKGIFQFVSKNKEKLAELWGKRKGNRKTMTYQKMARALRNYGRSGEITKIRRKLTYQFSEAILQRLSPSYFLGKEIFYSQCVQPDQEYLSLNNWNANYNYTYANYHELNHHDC
Method in brief: as §1

[14] = target: ELF4 (Homo sapiens, UniProt Q99607 1-663); details: protein: recombinant; tags: N-terminal GST; dsDNA, one strand shown
ELF4, sequence (Q99607 whole entry): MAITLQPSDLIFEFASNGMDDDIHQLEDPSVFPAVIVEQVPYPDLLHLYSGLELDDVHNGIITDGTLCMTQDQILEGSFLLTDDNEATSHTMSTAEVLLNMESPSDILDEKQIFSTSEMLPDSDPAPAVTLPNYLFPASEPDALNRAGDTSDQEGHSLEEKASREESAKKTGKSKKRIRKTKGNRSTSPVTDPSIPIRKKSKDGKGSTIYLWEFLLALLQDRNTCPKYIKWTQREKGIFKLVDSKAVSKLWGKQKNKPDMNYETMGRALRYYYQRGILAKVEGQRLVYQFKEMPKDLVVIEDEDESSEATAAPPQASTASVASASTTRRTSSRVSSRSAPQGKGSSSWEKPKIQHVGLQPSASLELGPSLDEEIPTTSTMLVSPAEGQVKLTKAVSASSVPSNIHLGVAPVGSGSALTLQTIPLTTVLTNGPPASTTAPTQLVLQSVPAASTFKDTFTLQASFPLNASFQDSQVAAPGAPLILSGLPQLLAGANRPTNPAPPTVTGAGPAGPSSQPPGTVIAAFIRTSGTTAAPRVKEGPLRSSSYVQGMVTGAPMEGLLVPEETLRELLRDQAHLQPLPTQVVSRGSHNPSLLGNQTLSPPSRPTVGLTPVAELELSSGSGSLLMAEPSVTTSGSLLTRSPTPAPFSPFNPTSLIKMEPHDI
Method in brief: as §1

[15] = target: T9, ELK4 (Homo sapiens, UniProt P28324-2 1-405); details: protein: recombinant; tags: N-terminal GST; dsDNA, one strand shown
T9 sequence: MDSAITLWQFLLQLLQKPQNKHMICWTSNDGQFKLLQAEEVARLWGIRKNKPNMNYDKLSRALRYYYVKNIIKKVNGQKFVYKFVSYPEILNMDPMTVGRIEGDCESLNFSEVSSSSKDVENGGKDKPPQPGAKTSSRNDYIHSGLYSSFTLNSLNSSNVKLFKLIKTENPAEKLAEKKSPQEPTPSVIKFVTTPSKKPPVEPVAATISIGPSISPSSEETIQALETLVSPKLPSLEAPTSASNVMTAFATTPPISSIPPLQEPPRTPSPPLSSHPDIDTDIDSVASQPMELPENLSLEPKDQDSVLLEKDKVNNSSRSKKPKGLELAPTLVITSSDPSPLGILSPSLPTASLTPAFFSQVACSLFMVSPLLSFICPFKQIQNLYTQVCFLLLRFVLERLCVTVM
Method in brief: as §1

[16] = target: T10, ETV2 (Homo sapiens, UniProt O00321 1-342); details: protein: recombinant; tags: N-terminal GST; dsDNA, one strand shown
T10 sequence: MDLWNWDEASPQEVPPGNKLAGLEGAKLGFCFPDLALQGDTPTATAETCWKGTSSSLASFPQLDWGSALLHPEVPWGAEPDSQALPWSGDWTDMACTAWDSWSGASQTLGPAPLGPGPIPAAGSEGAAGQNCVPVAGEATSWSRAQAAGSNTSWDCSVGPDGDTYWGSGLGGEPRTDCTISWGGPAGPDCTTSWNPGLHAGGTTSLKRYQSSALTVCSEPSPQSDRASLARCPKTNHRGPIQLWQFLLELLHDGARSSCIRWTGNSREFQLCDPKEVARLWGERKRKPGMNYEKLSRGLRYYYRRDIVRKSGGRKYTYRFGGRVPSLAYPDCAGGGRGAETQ
Method in brief: as §1

[17] = target: T11, ELF3 (Homo sapiens, UniProt P78545 1-371); details: protein: recombinant; tags: N-terminal GST; dsDNA, one strand shown
T11 sequence: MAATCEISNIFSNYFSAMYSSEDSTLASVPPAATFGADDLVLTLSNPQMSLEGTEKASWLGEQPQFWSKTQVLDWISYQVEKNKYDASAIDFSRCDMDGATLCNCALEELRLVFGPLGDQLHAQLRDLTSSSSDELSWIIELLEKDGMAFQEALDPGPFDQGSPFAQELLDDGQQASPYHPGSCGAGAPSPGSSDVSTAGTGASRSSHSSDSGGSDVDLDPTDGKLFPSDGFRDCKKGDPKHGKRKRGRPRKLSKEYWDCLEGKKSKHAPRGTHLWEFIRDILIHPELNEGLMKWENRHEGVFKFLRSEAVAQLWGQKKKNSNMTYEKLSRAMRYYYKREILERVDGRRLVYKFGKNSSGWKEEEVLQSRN
Method in brief: as §1

[18] = target: ETV1 (Homo sapiens, UniProt P50549 1-477); details: protein: recombinant; tags: N-terminal GST; dsDNA, one strand shown
ETV1, sequence (P50549 whole entry): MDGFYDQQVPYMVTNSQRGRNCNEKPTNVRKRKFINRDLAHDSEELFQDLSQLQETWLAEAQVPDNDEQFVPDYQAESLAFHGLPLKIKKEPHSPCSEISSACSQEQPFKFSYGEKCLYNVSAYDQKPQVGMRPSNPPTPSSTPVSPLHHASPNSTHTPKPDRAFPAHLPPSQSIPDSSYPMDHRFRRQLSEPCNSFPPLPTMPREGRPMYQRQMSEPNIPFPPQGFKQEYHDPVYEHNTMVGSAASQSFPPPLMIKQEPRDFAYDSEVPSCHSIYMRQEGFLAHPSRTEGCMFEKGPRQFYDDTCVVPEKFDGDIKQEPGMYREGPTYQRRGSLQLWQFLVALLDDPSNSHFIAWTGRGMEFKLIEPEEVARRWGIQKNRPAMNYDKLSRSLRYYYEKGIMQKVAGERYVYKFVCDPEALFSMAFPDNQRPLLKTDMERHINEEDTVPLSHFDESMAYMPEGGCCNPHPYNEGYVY
Method in brief: as §1

CCGGCA was tested, and the binding signal [1] was 1.38 fold enrichment (6-mer frequency, TF over GST control), the binding signal [2] was 1.37 fold enrichment (6-mer frequency, TF over GST control) and the binding signal [3] was 1.39 fold enrichment (6-mer frequency, TF over GST control). The binding signal [4] was 1.53 fold enrichment (6-mer frequency, TF over GST control), the binding signal [5] was 1.29 fold enrichment (6-mer frequency, TF over GST control) and the binding signal [6] was 1.4 fold enrichment (6-mer frequency, TF over GST control). The binding signal [7] was 1.44 fold enrichment (6-mer frequency, TF over GST control), the binding signal [8] was 1.53 fold enrichment (6-mer frequency, TF over GST control) and the binding signal [9] was 1.5 fold enrichment (6-mer frequency, TF over GST control). For the same sequence, the binding signal [10] was 1.53 fold enrichment (6-mer frequency, TF over GST control), the binding signal [11] was 1.47 fold enrichment (6-mer frequency, TF over GST control) and the binding signal [12] was 1.01 fold enrichment (6-mer frequency, TF over GST control). The binding signal [13] was 1.32 fold enrichment (6-mer frequency, TF over GST control), the binding signal [14] was 1.28 fold enrichment (6-mer frequency, TF over GST control) and the binding signal [15] was 1.24 fold enrichment (6-mer frequency, TF over GST control). The binding signal [16] was 1.28 fold enrichment (6-mer frequency, TF over GST control), the binding signal [17] was 1.31 fold enrichment (6-mer frequency, TF over GST control) and the binding signal [18] was 1.46 fold enrichment (6-mer frequency, TF over GST control).
